Experimental data published in PubChem BioAssay (Tox21).
Active and inactive are the calls of the source. Calls follow the shape of the dose curve; as a rule, active = well fitted curve in the direction sought with a large enough effect in the repeat runs; inconclusive = weak or mixed curves; inactive = flat fitted curve, though single readings scatter.

test: qHTS assay to test for compound auto fluorescence at 535 nm (green) in HepG2 cell free culture (AID 720686); settings: Cell-free medium, green autofluorescence 485/535 nm; series mostly up to 91.3 µM
From the text: U.S. Tox21 Program National Center for Advancing Translational Sciences [NCATS] NIH Chemical Genomics Center [NCGC] U.S. Environmental Protection Agency [EPA] National Institutes of Environmental Health Sciences [NIEHS] National Toxicology Program [NTP] U.S. Food and Drug Administration [FDA] Tox21 Assay Overview: Compound auto fluorescence often interferes with screening of the compound library against various biological targets and signaling pathways. Some of these compounds may have fluorophoric properties. Such properties may interfere with the assay outputs resulting in false positives and/or negatives. To decrease such complications and ensure the compound activities are relevant in terms of biological response, the Tox21 10K compound library was screened for auto fluorescence. From the fluorophores used as reporter signals in our screening assays, the auto fluorescence equivalencies of compounds against three fluorophores have been evaluated: Triamterene, Fluorescein and Rose Bengal sodium for blue, green and red fluorescence, respectively. The fluorescence intensities were measured using Excitation/Emission wavelengths at 405/460nm, 485/535nm and 540/590nm for blue, green and red labels, respectively. This assay includes the green fluorescence data.
Tox21 Assay Protocol Summary: 5 uL of culture medium (MEM containing 10% FBS) per well was dispensed into black wall/clear bottom 1536-well plates using a Multidrop Combi Dispenser (ThermoFisher Scientific, Waltham, MA). After 23 nL compound or DMSO vehicle was transferred into assay plate by a pintool work station (Kalypsys, San Diego, CA), fluorescence intensities in the assay plates were measured by an Envision (PerkinElmer, Shelton, CT) plate reader using three labels for measuring blue, green and red fluorescence at […] 460, 535 and 590nm respectively.

Row | Compound | outcome
1 | CCCCCCCC(=O)OCC(O)CO (stereo not given) | inactive
2 | CC(=O)CCC(C)C | inactive
3 | Cn1cnc2c1c(=O)[nH]c(=O)n2C | inactive
4 | CCCCCCCCCCCCCCCCCC(=O)OCC(O)CO (stereo not given) | inactive
5 | O=C(O)CN(CC(=O)O)CC(=O)O | inactive
6 | O=c1cc[nH]c(=O)[nH]1 | inactive
7 | NC(=O)N/N=C/c1ccc([N+](=O)[O-])o1 | inactive
8 | O=C(OCc1ccccc1)c1ccccc1 | inactive
9 | COc1ccccc1O | inactive
10 | CC(O)COc1ccccc1 (stereo not given) | inactive
11 | COc1cc(C=O)ccc1O | inactive
12 | CCN1CCCC1=O | inactive
13 | CC1=NN(c2ccccc2)C(=O)C1 | inactive
14 | Cc1ccc(O)c(-n2nc3ccccc3n2)c1 | inactive
15 | O=c1c(-c2ccc(O)cc2)coc2cc(O)cc(O)c12 | inactive
16 | CC(=O)OC/C=C(C)/C=C/C=C(C)/C=C/C1=C(C)CCCC1(C)C | inactive
17 | CCc1cc(C(N)=S)ccn1 | inactive
18 | CCCCCCCCOc1ccc(C(=O)c2ccccc2)c(O)c1 | inactive
19 | C=C(C)OC(C)=O | inactive
20 | CC(=O)c1ccc(S(=O)(=O)NC(=O)NC2CCCCC2)cc1 | inactive

Row | Compound | outcome
21 | COc1ccc(O)cc1 | inactive
22 | CCCCC/C(C=O)=C\c1ccccc1 | inactive
23 | COc1cc2c(c(OC)c1OC)-c1ccc(OC)c(=O)cc1[C@@H](NC(C)=O)CC2 | inactive
24 | NC(=O)OCC(COC(N)=O)c1ccccc1 | inactive
25 | CCN(CC)CCOC(=O)c1ccc(N)cc1 | inactive
26 | CCCCOCCOCCSC#N | inactive
27 | Nc1cccc(N)c1 | inactive
28 | Cc1cccc(C)c1O | inactive
29 | CN/C(=C\[N+](=O)[O-])NCCSCc1ccc(CN(C)C)o1 | inactive
30 | Oc1cccc(O)c1 | inactive
31 | CC(C)=CCC/C(C)=C/CO | inactive
32 | CC(C)(C)CC(C)(C)c1ccc(O)c(-n2nc3ccccc3n2)c1 | inactive
33 | C[C@]12C[C@H](O)[C@H]3[C@@H](CCC4=CC(=O)CC[C@@]43C)[C@@H]1CC[C@@H]2C(=O)CO | inactive
34 | O=C1CCCCCN1 | inactive
35 | COC(=O)C1CCC(C(=O)OC)CC1 (stereo not given) | inactive
36 | CCCCCCCCCCCCCC(=O)OC(C)C | inactive
37 | c1ccc2[nH]c(-c3cscn3)nc2c1 | inactive
38 | N[C@@H](Cc1c[nH]c2ccc(O)cc12)C(=O)O | inactive
39 | CC(=O)Oc1ccccc1C(=O)O | inactive
40 | CC(C)CC(C)CC(O)CC(C)C (stereo not given) | inactive
